Test results: PubChem BioAssay AID1259343 (VanderVen Lab, College of Veterinary Medicine, Cornell …, 2017)
Hit rate of the full screen: of about 6,200 compounds, about 2,900 (47%) were called active. The set was probably picked from earlier hits. The list shows a part of the results. Values without a mark were called inactive. No stated cut-off is given here; in the data, active means inhibition above about 50%; inactive means the rest.

Assay: Mycobacterium tuberculosis growth inhibition, primary screen (AID 1259343)
Conditions: inhibition: at 10 µM, active compounds read high; outcome: 10 uM

For `N#CC(C(=O)C1COc2ccccc2O1)c1nc2ccccc2s1` (configuration not stated), which inhibition is on record?
Its inhibition is 19%.

Which inhibition does the source give for `CN(Cc1nc(COc2ccccc2)no1)CC1(c2ccccc2)CC1(C)C` (configuration not stated) here?
Its inhibition is 42.2%.

Which inhibition does the source give for `O=c1cc(CSc2nnc(-c3ccc(Cl)s3)o2)occ1O` here?
The inhibition was 80.1% (active).

Which inhibition does the source give for `O=S(=O)(CCSc1ccccn1)c1nc2ccccc2s1` here?
Its inhibition is 101% (active).

Which inhibition does the source give for `O=S(=O)(Nc1cc(F)ccc1F)c1cccc(Br)c1` here?
The inhibition was 103% (active).

Which inhibition does the source give for `FC(F)Oc1ccc(C2C=C(c3ccccc3)Nc3nnnn32)cc1` (configuration not stated) here?
Its inhibition is -55.4%.

Which inhibition does the source give for `COCCCn1c(=S)[nH]c2sc3c(c2c1=O)CCCC3` here?
Its inhibition is 20.5%.

With `O=S(=O)(Nc1nc2c(ccc3ccccc32)s1)c1ccc(Cl)s1` as the compound, how does the inhibition read?
The inhibition was 22.8%.

For `CN(CC(O)c1ccccc1F)C(c1ccccc1)c1ccccc1` (configuration not stated), which inhibition is on record?
The inhibition was -46%.

For `COc1ccc(-c2noc(CN3CCCC(C(=O)c4ccccc4)C3)n2)cc1` (configuration not stated), which inhibition is on record?
The inhibition was 27.8%.

Which inhibition does the source give for `Cn1c(=NN=C2CC3CC=CC23)sc2ccccc21` (configuration not stated) here?
Its inhibition is 102% (active).

Which inhibition does the source give for `c1cc2c(cc1Oc1nc(CN3CCOCC3)nc3sc4c(c13)CCC4)CCC2` here?
Its inhibition is 22.2%.

With `CN1CCN(Cn2nc(-c3ccc4c(c3)OCO4)oc2=S)CC1` as the compound, how does the inhibition read?
The inhibition was 86.7% (active).

With `O=C(O)c1cc(-c2ccccc2Cl)nc2cc(-c3ccccc3)nn12` as the compound, how does the inhibition read?
Its inhibition is 96.6% (active).

With `Cc1ccccc1CCC1CCCN(Cc2nnc(-c3ccco3)o2)C1` (configuration not stated) as the compound, how does the inhibition read?
Its inhibition is 2.39%.

For `Cc1cnn(C2CN(c3ccc(S(=O)(=O)C(F)(F)F)cc3)C2)c1`, which inhibition is on record?
Its inhibition is 84.2% (active).

With `Cc1cccc(OCC(O)Cn2cnc3ccc(Cl)cc3c2=O)c1` (configuration not stated) as the compound, how does the inhibition read?
Its inhibition is 86.5% (active).

With `CCCCCCn1c(N2CCN(Cc3ccc(Cl)c(Cl)c3)CC2)nc2c1c(=O)[nH]c(=O)n2C` as the compound, how does the inhibition read?
Its inhibition is 9.32%.

With `COc1ccc(CC(N)c2csc(Nc3cccc(OC)n3)n2)cc1` (configuration not stated) as the compound, how does the inhibition read?
Its inhibition is 85.1% (active).

Which inhibition does the source give for `O=C(Nc1ncc(Cc2ccc(Cl)cc2)s1)c1cccs1` here?
The inhibition was 53.4% (active).

With `COc1ccccc1NC(=S)N=C1CCN(c2ccccc2)N1` as the compound, how does the inhibition read?
Its inhibition is 19.3%.

For `O=C(NC1CC1)c1ccc(Oc2ccc(Br)cc2)nc1`, which inhibition is on record?
Its inhibition is 16.1%.

For `COc1ccc2c(=O)c(Oc3ccc(Cl)cc3)coc2c1`, which inhibition is on record?
Its inhibition is 0.4%.

With `CC(C)c1nc(CN(C)Cc2ccc3ccccc3n2)cs1` as the compound, how does the inhibition read?
Its inhibition is 2.62%.

For `Cc1nc(-n2nc(C3CC3)cc2NC(=O)c2ccccc2F)[nH]c(=O)c1C`, which inhibition is on record?
Its inhibition is -15.9%.

Which inhibition does the source give for `Cc1nc(SC(C)C(=O)NC(N)=O)c2c(C)c(C)sc2n1` (configuration not stated) here?
The inhibition was -7.75%.

With `O=S(=O)(c1cccc(Cl)c1Cl)N1CCc2sccc2C1` as the compound, how does the inhibition read?
The inhibition was 17.2%.

Which inhibition does the source give for `CCOC(=O)c1nn(-c2ccc(C)cc2)c(=O)c2c(N)scc12` here?
The inhibition was 60.8% (active).

Which inhibition does the source give for `Cc1cc(C(=O)N2CCCC(C(=O)c3ccc(-c4ccccc4)cc3)C2)no1` (configuration not stated) here?
The inhibition was 79.4% (active).

With `Cc1ccc(NC(=O)CN2CCc3ccccc32)cc1F` as the compound, how does the inhibition read?
The inhibition was 54.7% (active).

For `COc1ccc2c(c1)c(CC(=O)O)c(C)n2C(=O)c1ccc(Cl)cc1`, which inhibition is on record?
The inhibition was 43.2%.

For `Cc1cc(C(=O)Nc2ccc(OC(F)F)c(Cl)c2)on1`, which inhibition is on record?
The inhibition was 91.1% (active).

Which inhibition does the source give for `CCOC(=O)CSc1ccc(NC(=O)c2ccc(C)cc2)nn1` here?
The inhibition was 93.7% (active).

Which inhibition does the source give for `O=c1c(Oc2ccccc2F)coc2cc(O)ccc12` here?
Its inhibition is 11.6%.

With `Cn1cnnc1SCC(=O)Nc1ccc2c(c1)OC(F)(F)O2` as the compound, how does the inhibition read?
Its inhibition is 16.7%.

With `CC(C)OCCCNC(=O)Cc1cc(-c2ccc(F)cc2F)on1` as the compound, how does the inhibition read?
The inhibition was 36.4%.

With `COC(=O)c1ccc(NC(=O)Cc2cc(-c3cc4ccccc4o3)on2)cc1` as the compound, how does the inhibition read?
The inhibition was 84% (active).

Which inhibition does the source give for `Nc1nc(-c2ccccc2Cl)co1` here?
Its inhibition is 12%.

Which inhibition does the source give for `C=CCc1ccc(OCCOc2ccc(F)cc2)c(OC)c1` here?
Its inhibition is -4.29%.

For `CCCc1nc(-c2ccc(S(N)(=O)=O)cc2)cs1`, which inhibition is on record?
Its inhibition is -6.09%.

Which inhibition does the source give for `CC(C)(CNC(=O)C1Cc2cc(F)ccc2O1)C1CCCCO1` (configuration not stated) here?
Its inhibition is 14.4%.

Which inhibition does the source give for `Cc1ncsc1CCOC(=O)CC12CC3CC(CC(C3)C1)C2` here?
Its inhibition is 103% (active).

Which inhibition does the source give for `CC(C)c1nnc2sc(C3CCc4ccccc4C3)nn12` (configuration not stated) here?
The inhibition was 43.3%.

With `CC(C)(C)OC(=O)CSc1ncnc2sc3c(c12)CCCC3` as the compound, how does the inhibition read?
The inhibition was 75.3% (active).

Which inhibition does the source give for `Oc1cccc2ccc(C=Cc3cccc(Br)c3)nc12` here?
The inhibition was 90.5% (active).

With `O=C(c1ccc2c(c1)OCO2)C1CCCN(Cc2c(F)cccc2Cl)C1` (configuration not stated) as the compound, how does the inhibition read?
Its inhibition is -16.5%.

For `COc1cccc(OC)c1OCCCOc1ccc(C)cc1Br`, which inhibition is on record?
Its inhibition is 87.8% (active).

With `N#CC(=CC(Br)=Cc1ccccc1)c1nc(-c2ccccc2)cs1` as the compound, how does the inhibition read?
The inhibition was 82.4% (active).

Which inhibition does the source give for `O=C1CCC(=O)N1c1ccc(-c2nc3sc4c(c3c(=O)o2)CCC4)cc1` here?
Its inhibition is -4.37%.

With `CC(NC(=O)c1ccc(Cl)c([N+](=O)[O-])c1)c1ccccc1` (configuration not stated) as the compound, how does the inhibition read?
Its inhibition is 100% (active).

With `CCCOc1ccc(F)cc1-c1cc(C(=O)NC2CCCCC2)[nH]n1` as the compound, how does the inhibition read?
Its inhibition is 28%.

With `O=C(O)c1ccc(CN2CCc3cc(-n4cccn4)cnc32)cc1` as the compound, how does the inhibition read?
The inhibition was 26.6%.

With `COC(=O)c1ccc(CN(Cc2ccc(OC)cc2)C2CC2)o1` as the compound, how does the inhibition read?
The inhibition was 54.7% (active).

Which inhibition does the source give for `O=C(NC1CCS(=O)(=O)C1)c1ccc(-c2ccc(F)cc2)s1` (configuration not stated) here?
The inhibition was 79% (active).

Which inhibition does the source give for `Nc1ccc(Cl)c(-c2nc3ccccc3o2)c1` here?
Its inhibition is -33.1%.

Which inhibition does the source give for `Cc1cccn2c(NC(C)(C)CC(C)(C)C)c(-c3cccc(OC(=O)c4cccc5ccccc45)c3)nc12` here?
Its inhibition is 9.87%.

Which inhibition does the source give for `Ic1ccc(OCCCn2cnc3ccccc32)cc1` here?
The inhibition was 70.5% (active).

Which inhibition does the source give for `CC(C)C1(CNC(=O)c2ccc(Br)s2)CC1` here?
The inhibition was 95.1% (active).

Which inhibition does the source give for `O=C(CSC(F)(F)F)Nc1cnn(-c2ccccc2)c1` here?
The inhibition was 63.6% (active).

Which inhibition does the source give for `O=C(Nc1ccc(SC(F)F)cc1)c1ccc(-n2cncn2)cc1` here?
The inhibition was 52.4% (active).

Which inhibition does the source give for `Cc1cccc(OCCN(C)c2cnn(-c3ccc(F)cc3F)c(=O)c2Cl)c1` here?
Its inhibition is 14.4%.

With `O=C(Cc1ccsc1)NCC12CC3CC(CC(C3)C1)C2` as the compound, how does the inhibition read?
The inhibition was 75.4% (active).

For `COc1ccc([C@@H]2CC(=O)c3c(O)cc(O)cc3O2)cc1O`, which inhibition is on record?
Its inhibition is 67.2% (active).

Which inhibition does the source give for `Cc1cccc(C(=O)Nc2cc(-c3cccs3)nn2-c2nc(C)cc(=O)[nH]2)c1` here?
Its inhibition is 0.07%.

With `Cn1nnnc1SCC(=O)Nc1ccc2oc3ccccc3c2c1` as the compound, how does the inhibition read?
The inhibition was 36.7%.

For `NC(CCc1ccccc1)c1csc(Nc2nncc3ccccc23)n1` (configuration not stated), which inhibition is on record?
The inhibition was 81% (active).

Which inhibition does the source give for `FC(F)(F)c1nc2n(n1)C(c1ccc(Cl)cc1)C1=C(N2)c2ccccc2SC1` (configuration not stated) here?
Its inhibition is 36.9%.
